One molecule from the supplement of paper PMC8728848 can be followed below.

Assay in all cases: glycan array binding signal (z-score within array); higher = stronger binding
Common to all, as to conditions: glycan notation: IUPAC condensed, linker removed

Assay [1] concerns the target GlcNAc(b1-3)Gal(b1-4)GlcNAc. A digest of the protocol:
(§1)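 From the Consortium for Functional Glycomics database, 3228 arrays were curated, keeping only those whose protein sequence was available. Binding is given as a within-array Z-score averaged across arrays sharing a protein sequence and across linkers. Negative Z-scores can be read as non-binding.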

For assay [2], the target named is GlcNAc(b1-3)Gal(b1-4)GlcNAc(b1-3)Gal(b1-4)GlcNAc(b1-3)Gal(b1-4)GlcNAc(b1-3)Gal(b1-4)GlcNAc(b1-2)[GlcNAc(b1-3)Gal(b1-4)GlcNAc(b1-3)Gal(b1-4)GlcNAc(b1-3)Gal(b1-4)GlcNAc(b1-3)Gal(b1-4)GlcNAc(b1-6)]Man(a1-6)[GlcNAc(b1-3)Gal(b1-4)GlcNAc(b1-3)Gal(b1-4)GlcNAc(b1-3)Gal(b1-4)GlcNAc(b1-3)Gal(b1-4)GlcNAc(b1-2)Man(a1-3)]Man(b1-4)GlcNAc(b1-4)[Fuc(a1-6)]GlcNAc. In outline:
as §1

Assay [3] concerns the target GlcNAc(b1-4)Gal(b1-4)GlcNAc. A digest of the protocol:
as §1

A further assay concerns the target GlcNAc(b1-6)GalNAc. In outline:
as §1

Assay [4] has as its target Man(a1-2)Man(a1-3)[Man(a1-6)]Man(a1-6)[Man(a1-2)Man(a1-3)]Man(b1-4)GlcNAc(b1-4)GlcNAc. In outline: as §1
Assay [5] concerns the target Neu5Ac(a2-3)Gal(b1-3)[Fuc(a1-4)]GlcNAc. A digest of the protocol:
as §1

The target in assay [6] is Neu5Ac(a2-3)Gal(b1-4)[Fuc(a1-3)]GlcNAc. A digest of the protocol:
as §1

Assay [7] concerns the target Neu5Ac(a2-3)Gal(b1-4)[Fuc(a1-3)]GlcNAc(b1-6)[Neu5Ac(a2-3)Gal(b1-3)]GalNAc. In outline:
as §1

For another assay, the target named is Neu5Ac(a2-6)Gal. In outline:
as §1

The target in assay [8] is Neu5Ac(a2-6)Gal(b1-4)GlcNAc(b1-2)Man(a1-3)Man(b1-4)GlcNAc(b1-4)GlcNAc. A digest of the protocol:
as §1

The target in assay [9] is Neu5Ac(a2-6)Gal(b1-4)GlcNAc(b1-2)Man(a1-6)[Gal(b1-4)GlcNAc(b1-2)Man(a1-3)]Man(b1-4)GlcNAc(b1-4)GlcNAc. In outline: as §1
Assay [10] addresses Neu5Ac(a2-6)Gal(b1-4)GlcNAc(b1-3)Gal(b1-4)GlcNAc(b1-3)Gal(b1-4)GlcNAc(b1-2)Man(a1-3)[Neu5Ac(a2-6)Gal(b1-4)GlcNAc(b1-3)Gal(b1-4)GlcNAc(b1-3)Gal(b1-4)GlcNAc(b1-2)Man(a1-6)]GalNAc. In outline: as §1
The target in assay [11] is Neu5Ac(a2-6)Gal(b1-4)GlcNAc(b1-3)Gal(b1-4)GlcNAc(b1-6)[Gal(b1-3)]GalNAc. A digest of the protocol: as §1
The target in assay [12] is Neu5Ac(a2-6)Gal(b1-4)GlcNAc(b1-3)[Neu5Ac(a2-6)Gal(b1-4)GlcNAc(b1-6)]GalNAc. A digest of the protocol:
as §1

Assay [13] concerns the target Neu5Ac(a2-6)Gal(b1-4)GlcNAc(b1-6)GalNAc. A digest of the protocol:
as §1

In assay [14] the target is Neu5Ac(a2-6)GlcNAc(b1-4)GlcNAc. A digest of the protocol:
as §1

For assay [15], the target named is Neu5Ac(a2-8)Neu5Ac(a2-3)[GalNAc(b1-4)]Gal(b1-4)Glc. In outline: as §1
The target in assay [16] is Neu5Ac(a2-8)Neu5Ac(a2-8)Neu5Ac(a2-3)Gal(b1-4)Glc. A digest of the protocol: as §1
For assay [17], the target named is Neu5Ac(a2-8)Neu5Ac(a2-8)Neu5Ac(a2-8)Neu5Ac(a2-3)[GalNAc(b1-4)]Gal(b1-4)Glc. In outline: as §1
Assay [18] addresses Neu5Ac9Ac(a2-3)Gal(b1-3)GlcNAc. A digest of the protocol: as §1
In assay [19] the target is Neu5Ac9Ac(a2-3)Gal(b1-4)GlcNAc. In outline:
as §1

This is one part of a sample in which the strongest signals are shown more often than they occur.

B1: CC1G-11630 (Coprinopsis cinerea), A8P462 (protein)
chain: MTTEAKIKLKAVVYWELVFDYDNSSNTGEITQSYTVKISQTSTRSTFASEVSTTTIDTLTKNNQEVDVGASYGAISANVSASWEHSEEVNNMLEKTTQTSTEDTYTVETEETRSYTIGPGGMLSLFQKHFSGPGMHVAFDVFTTDLELAKERTEIDIDVDVEAIRFVREIRVVYTDIMSEAPGDHVREINGKNPDINYGFNGKFVWLVPEQTRKTAQALTNVEFVSQAESDDRYWDLAAGAGGSNRYLIPVYDTNNKDKIYELALWRSDSYITHDKVKAAGWSGTTGDINSGRGGTYLNLVWKTRHAY
Regarding B1, the “glycan array binding signal (z-score)” value in assay [1] is -0.538; in assay [2], 5.85; in [3], -0.152; in the assay with GlcNAc(b1-6)GalNAc, -0.182; in assay [4], -0.164; in assay [5] it was -0.138. Further, the “glycan array binding signal (z-score)” value in assay [6] was -0.567; in assay [7], 0.186; in the assay with Neu5Ac(a2-6)Gal, -0.074; in assay [8] it was -0.49; in [9], 15.9; in [10], 2.1. Besides, the “glycan array binding signal (z-score)” value in [11] is 0.078; in assay [12], 0.001; in assay [13], 2.18; in [14] it was -0.717; in assay [15], 0.069; in assay [16], -0.108. Moreover, the “glycan array binding signal (z-score)” value was -0.33 in assay [17], 0.279 in [18] and -0.202 in assay [19].
